Source: PubChem BioAssay
For some of these results: Entries with a potency or affinity are not part of this list. Calls of active or inactive are those of the source. Unless noted, the rule behind the calls is not given here.

Assays:
[1] = antimalarial activity against Dd2 strain (AID 2302;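 active = growth inhibition above 50% at the single 2 µM test dose, taken to imply half-maximal potency below 2 µM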;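 note: 0% = DMSO untreated growth and 100% = chloroquine plus artemisinin killed control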); settings: P. falciparum Dd2 in RBCs, LDH growth readout, 72 h; at 2 µM; hits give high values
[2] = HepG2 cytotoxicity, primary screen, cytotoxicity control for P. falciparum antimalarial project, cell-based, ATP luminescence (AID 2303;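 active = inhibition above 50%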;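 note: 0% = DMSO wells and 100% = digitonin-killed cells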); settings: HepG2 viability, 24-48 h, at 10 µM, hits give high values
[3] = target: L-lactate dehydrogenase (Plasmodium falciparum (isolate CDC / Honduras)) (UniProt Q27743); test: PfLDH activity inhibition – cell lysate, 3D7 strain, counter-screen for P. falciparum growth inhibition project (AID 2304);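 note: 0% = vehicle and 100% = reference inhibitor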; settings: P. falciparum 3D7 crude extract, LDH APAD/NBT absorbance; at 2 µM; hits give high values
[4] = inhibition of 3D7 malaria parasite growth – strain 3D7 (AID 2306);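 note: 0% = DMSO wells and 100% = chloroquine plus artemisinin control wells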; settings: P. falciparum 3D7 erythrocytic growth, LDH absorbance, 72 h; at 2 µM; hits give high values
[5] = target: Calcium-dependent protein kinase 1 (Plasmodium falciparum (isolate 3D7)) (UniProt P62344); test: PfCDPK1 kinase inhibitors, biochemical, TCAMS library (AID 1159585; cut-off not given, nearly all actives have IC50 up to about 0.98 µM;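 note: inhibitors leave more ATP so luminescence rises with inhibition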); settings: recombinant PfCDPK1, Kinase-Glo ATP depletion luminescence
[6] = target: Plasmodium falciparum protein kinase 6 (PK6, PF3D7_1337100) (UniProt Q8IDW1); test: PfPK6 kinase inhibitors, biochemical, TCAMS library (AID 1159586); settings: recombinant PfPK6, Kinase-Glo ATP depletion luminescence
[7] = target: Protein kinase 7 (PK7), Plasmodium falciparum 3D7 (PF3D7_0213400) (UniProt Q7YTF7); test: inhibition of Plasmodium PK7 catalytic activity – biochemical, TCAMS antimalarial set, Kinase-Glo luminescence (AID 1159587); settings: recombinant PfPK7, Kinase-Glo ATP depletion luminescence
[8] = target: Calcium-dependent protein kinase 4 (Plasmodium falciparum (isolate 3D7)) (UniProt Q8IBS5); test: PfCDPK4 kinase inhibitors, biochemical, TCAMS library (AID 1159588; cut-off not given, nearly all actives have IC50 up to about 0.91 µM); settings: recombinant PfCDPK4, Kinase-Glo ATP depletion luminescence
Sequence of Calcium-dependent protein kinase 4 (Plasmodium falciparum (isolate 3D7)) (Q8IBS5 whole entry, looked up): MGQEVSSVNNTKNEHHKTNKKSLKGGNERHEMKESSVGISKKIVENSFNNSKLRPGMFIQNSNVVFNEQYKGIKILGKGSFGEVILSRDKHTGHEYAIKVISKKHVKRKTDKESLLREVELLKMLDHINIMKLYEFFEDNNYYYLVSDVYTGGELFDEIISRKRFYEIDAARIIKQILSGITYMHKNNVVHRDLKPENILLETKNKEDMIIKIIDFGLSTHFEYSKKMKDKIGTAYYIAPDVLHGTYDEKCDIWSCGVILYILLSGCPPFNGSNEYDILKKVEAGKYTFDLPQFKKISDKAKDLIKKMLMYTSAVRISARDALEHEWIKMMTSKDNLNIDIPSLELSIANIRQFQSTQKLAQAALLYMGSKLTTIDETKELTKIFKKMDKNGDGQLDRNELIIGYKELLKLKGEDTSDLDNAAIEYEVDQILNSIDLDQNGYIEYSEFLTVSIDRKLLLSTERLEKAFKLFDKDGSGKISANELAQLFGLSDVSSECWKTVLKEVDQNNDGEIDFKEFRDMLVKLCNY

Sequence of L-lactate dehydrogenase (Plasmodium falciparum (isolate CDC / Honduras)) (Q27743 whole entry, looked up): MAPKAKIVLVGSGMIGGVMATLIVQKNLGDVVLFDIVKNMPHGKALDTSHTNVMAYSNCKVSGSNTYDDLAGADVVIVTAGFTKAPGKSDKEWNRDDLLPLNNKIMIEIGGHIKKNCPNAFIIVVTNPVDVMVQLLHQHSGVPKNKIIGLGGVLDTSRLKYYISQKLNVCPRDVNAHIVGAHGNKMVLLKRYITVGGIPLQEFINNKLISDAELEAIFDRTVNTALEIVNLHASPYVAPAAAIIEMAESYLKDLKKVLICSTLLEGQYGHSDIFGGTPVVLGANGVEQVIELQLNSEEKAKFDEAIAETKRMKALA
Sequence of Protein kinase 7 (PK7), Plasmodium falciparum 3D7 (PF3D7_0213400) (Q7YTF7 1-343): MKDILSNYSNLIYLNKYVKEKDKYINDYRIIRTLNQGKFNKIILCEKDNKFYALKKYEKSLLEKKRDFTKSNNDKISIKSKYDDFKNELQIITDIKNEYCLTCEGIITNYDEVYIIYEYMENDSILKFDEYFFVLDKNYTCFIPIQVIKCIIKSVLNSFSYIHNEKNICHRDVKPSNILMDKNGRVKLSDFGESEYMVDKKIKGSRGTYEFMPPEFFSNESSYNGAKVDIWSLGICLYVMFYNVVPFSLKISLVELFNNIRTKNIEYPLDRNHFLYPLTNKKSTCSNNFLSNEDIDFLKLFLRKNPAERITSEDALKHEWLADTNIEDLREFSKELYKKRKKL
Sequence of Calcium-dependent protein kinase 1 (Plasmodium falciparum (isolate 3D7)) (P62344 whole entry, looked up): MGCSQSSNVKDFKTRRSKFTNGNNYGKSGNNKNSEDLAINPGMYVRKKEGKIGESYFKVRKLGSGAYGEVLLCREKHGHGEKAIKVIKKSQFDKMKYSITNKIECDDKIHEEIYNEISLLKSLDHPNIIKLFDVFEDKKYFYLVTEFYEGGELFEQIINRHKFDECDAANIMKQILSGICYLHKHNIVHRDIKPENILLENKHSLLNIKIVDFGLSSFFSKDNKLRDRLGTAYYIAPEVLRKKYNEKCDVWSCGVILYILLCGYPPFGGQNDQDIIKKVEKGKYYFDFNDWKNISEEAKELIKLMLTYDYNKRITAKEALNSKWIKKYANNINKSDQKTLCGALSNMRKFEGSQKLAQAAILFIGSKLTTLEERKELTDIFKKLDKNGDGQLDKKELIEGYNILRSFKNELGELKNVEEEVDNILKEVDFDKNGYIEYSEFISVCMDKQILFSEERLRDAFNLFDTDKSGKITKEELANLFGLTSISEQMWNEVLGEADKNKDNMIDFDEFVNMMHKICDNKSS
Sequence of Plasmodium falciparum protein kinase 6 (PK6, PF3D7_1337100) (Q8IDW1 1-305): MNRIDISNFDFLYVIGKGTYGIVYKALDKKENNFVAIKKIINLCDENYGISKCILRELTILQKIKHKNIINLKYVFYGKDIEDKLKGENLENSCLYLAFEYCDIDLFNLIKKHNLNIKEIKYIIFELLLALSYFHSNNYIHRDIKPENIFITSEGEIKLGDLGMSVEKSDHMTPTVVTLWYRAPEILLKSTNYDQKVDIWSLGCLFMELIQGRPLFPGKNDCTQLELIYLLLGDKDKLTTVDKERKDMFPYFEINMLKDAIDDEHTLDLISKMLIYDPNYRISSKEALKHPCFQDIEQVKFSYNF

CCCC(=O)Nc1ccc(OCCCCN(CC(C)(C)C)c2ccc(C#N)c(C(F)(F)F)c2)cc1
inactive: inhibition [2] 9% | inhibition [3] -1% | outcome [5] | outcome [6] | outcome [7] | outcome [8]
active: growth inhibition [1] 69% | growth inhibition [4] 83%

NC(=O)c1ccsc1NC(=O)CNC(c1ccccc1)c1ccc(Cl)cc1 (stereo not given)
inactive: inhibition [2] 25% | inhibition [3] -3% | outcome [5] | outcome [6] | outcome [7] | outcome [8]
active: growth inhibition [1] 89% | growth inhibition [4] 83%

CC(C)(C(=O)NCCC1CCN(CCCCCNC(=O)/C=C/c2ccc(Cl)c(Cl)c2)CC1)c1ccc(Cl)cc1
active: inhibition [2] 92% | growth inhibition [4] 89%
inactive: growth inhibition [1] 33% | inhibition [3] -2% | outcome [5] | outcome [6] | outcome [7] | outcome [8]

O=C(Cc1cccc(Cl)c1)Nc1cccc(-c2c[nH]c3nc(Nc4cccc(OCc5ccccc5)c4)ncc23)c1
inactive: inhibition [2] -1% | inhibition [3] -1% | outcome [5] | outcome [6] | outcome [7] | outcome [8]
active: growth inhibition [1] 56% | growth inhibition [4] 100%

O=[N+]([O-])c1ccccc1C=NNc1ccnc2ccccc12
inactive: inhibition [2] 3% | inhibition [3] 2% | outcome [5] | outcome [6] | outcome [7] | outcome [8]
active: growth inhibition [1] 98% | growth inhibition [4] 101%

CC(C)CC1(C(=O)OC(C)(C)C)CC(C(=O)OC(C)(C)C)C(c2cccs2)N1C(=O)c1ccc(C(C)(C)C)cc1 (stereo not given)
inactive: inhibition [2] 21% | inhibition [3] -2% | outcome [5] | outcome [6] | outcome [7] | outcome [8]
active: growth inhibition [1] 100% | growth inhibition [4] 101%

O=C(Nc1cccc(CN2CCCN(Cc3cccc(O)c3)CC2)c1)c1cc2ccccc2s1
inactive: inhibition [2] 15% | inhibition [3] -4% | outcome [5] | outcome [6] | outcome [7] | outcome [8]
active: growth inhibition [1] 75% | growth inhibition [4] 101%

CC(=O)N1c2ccccc2C(C)=CC1(C)C
active: growth inhibition [4] 97%
inactive: growth inhibition [1] 11% | inhibition [2] 3% | inhibition [3] 1% | outcome [5] | outcome [6] | outcome [7] | outcome [8]

COc1ccc(NC(=O)[C@H](Cc2ccccc2)Nc2cc(C)nc(NCCc3cccs3)n2)cc1
inactive: inhibition [2] 12% | inhibition [3] -2% | outcome [5] | outcome [6] | outcome [7] | outcome [8]
active: growth inhibition [1] 83% | growth inhibition [4] 100%

O=C(N[C@@H](Cc1ccccc1)[C@H](O)CNC1CCOCC1)c1cc(C2CCCC2)cc(N2CCCCS2(=O)=O)c1
inactive: inhibition [2] 3% | inhibition [3] -1% | outcome [5] | outcome [6] | outcome [7] | outcome [8]
active: growth inhibition [1] 98% | growth inhibition [4] 100%

Cc1noc(C)c1-c1cccc(CNCc2ccc(-c3ccc(-c4nc5ccccc5[nH]4)s3)cc2)c1
active: growth inhibition [1] 79% | growth inhibition [4] 103%
inactive: inhibition [2] 41% | inhibition [3] -6% | outcome [5] | outcome [6] | outcome [7] | outcome [8]

O=C(/C=C/c1ccc(Cl)c(Cl)c1)NCCCCCN1CCC(NC(=O)NC2CCCCC2)CC1
active: growth inhibition [4] 96%
inactive: growth inhibition [1] 44% | inhibition [2] 22% | inhibition [3] -1% | outcome [5] | outcome [6] | outcome [7] | outcome [8]

CC(=O)Nc1cccc(C(=O)Nc2ccc(-c3cccc(-c4nc5ccc(F)cc5[nH]4)c3)cc2)c1
inactive: growth inhibition [1] 8% | inhibition [3] 0% | outcome [5] | outcome [6] | outcome [7] | outcome [8]
active: inhibition [2] 90% | growth inhibition [4] 96%

CCn1ccc2c(N3CCCCS3(=O)=O)cc(C(=O)N[C@@H](Cc3ccccc3)[C@H](O)CNC(C)(C)CCCC(C)C)cc21
active: growth inhibition [1] 98% | growth inhibition [4] 96%
inactive: inhibition [2] 23% | inhibition [3] -6% | outcome [5] | outcome [6] | outcome [7] | outcome [8]

O=C(Nc1ccc2c(c1)CN(Cc1ccc(N3CCCC3)o1)CCC2)c1cncs1
active: growth inhibition [4] 84%
inactive: growth inhibition [1] 37% | inhibition [2] 15% | inhibition [3] -2% | outcome [5] | outcome [6] | outcome [7] | outcome [8]

O=C(NC1CCC(N2CCC(c3ccccc3C(F)(F)F)CC2)CC1)c1cc2ccccc2[nH]1 (stereo not given)
inactive: inhibition [3] -5% | outcome [5] | outcome [6] | outcome [7] | outcome [8]
active: growth inhibition [1] 98% | inhibition [2] 80% | growth inhibition [4] 100%

CC(CNC(=O)[C@H]1CNCCN1C(=O)CCCc1ccccc1)c1ccccc1 (stereo not given in full)
inactive: growth inhibition [1] 1% | inhibition [2] 12% | inhibition [3] 3% | outcome [5] | outcome [6] | outcome [7] | outcome [8]
active: growth inhibition [4] 94%

COc1ccc2nccc([C@@H](O)CN3CCC(NCc4cc5oc(=O)[nH]c5cc4Cl)CC3)c2c1
inactive: inhibition [2] 1% | inhibition [3] -2% | outcome [5] | outcome [6] | outcome [7] | outcome [8]
active: growth inhibition [1] 91% | growth inhibition [4] 101%

O=C(Nc1ccc(Cl)cc1)c1cccc(CN2CCCN(Cc3cccc(O)c3)CC2)c1
inactive: growth inhibition [1] 43% | inhibition [2] 14% | inhibition [3] 3% | outcome [5] | outcome [6] | outcome [7] | outcome [8]
active: growth inhibition [4] 98%

Cc1cc(NCCCCCCNc2cc(C)nc3c(C)cccc23)c2cccc(C)c2n1
inactive: growth inhibition [1] 9% | inhibition [2] 23% | inhibition [3] -2% | outcome [5] | outcome [6] | outcome [7] | outcome [8]
active: growth inhibition [4] 100%
